ChEMBL document CHEMBL1961873, “Compounds: GSK PKIS; Assays: Nanosyn kinase panel” (2012)

target: Insulin receptor-related protein (Homo sapiens) (UniProt P14616); details: at 0.1 µM
Sequence (P14616 27-742 limits assumed): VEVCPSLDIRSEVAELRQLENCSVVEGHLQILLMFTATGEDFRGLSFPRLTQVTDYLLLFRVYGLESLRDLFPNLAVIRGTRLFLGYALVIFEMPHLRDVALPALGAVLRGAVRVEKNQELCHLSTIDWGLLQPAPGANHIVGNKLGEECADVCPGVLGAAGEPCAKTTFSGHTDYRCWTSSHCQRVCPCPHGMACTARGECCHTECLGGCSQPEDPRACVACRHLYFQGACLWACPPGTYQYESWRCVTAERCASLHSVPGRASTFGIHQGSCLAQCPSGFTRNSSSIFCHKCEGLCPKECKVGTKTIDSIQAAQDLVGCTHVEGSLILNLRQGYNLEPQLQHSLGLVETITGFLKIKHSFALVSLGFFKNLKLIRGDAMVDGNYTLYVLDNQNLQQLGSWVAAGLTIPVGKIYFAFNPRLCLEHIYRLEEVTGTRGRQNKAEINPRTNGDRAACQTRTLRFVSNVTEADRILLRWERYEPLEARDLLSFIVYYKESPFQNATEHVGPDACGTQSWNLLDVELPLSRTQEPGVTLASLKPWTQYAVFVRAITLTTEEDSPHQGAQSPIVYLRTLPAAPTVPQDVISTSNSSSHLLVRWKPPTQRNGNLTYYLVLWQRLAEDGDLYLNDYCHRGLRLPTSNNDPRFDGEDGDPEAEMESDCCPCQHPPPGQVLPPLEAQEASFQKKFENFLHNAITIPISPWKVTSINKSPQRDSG
Sequence (P14616 747-1297 limits assumed): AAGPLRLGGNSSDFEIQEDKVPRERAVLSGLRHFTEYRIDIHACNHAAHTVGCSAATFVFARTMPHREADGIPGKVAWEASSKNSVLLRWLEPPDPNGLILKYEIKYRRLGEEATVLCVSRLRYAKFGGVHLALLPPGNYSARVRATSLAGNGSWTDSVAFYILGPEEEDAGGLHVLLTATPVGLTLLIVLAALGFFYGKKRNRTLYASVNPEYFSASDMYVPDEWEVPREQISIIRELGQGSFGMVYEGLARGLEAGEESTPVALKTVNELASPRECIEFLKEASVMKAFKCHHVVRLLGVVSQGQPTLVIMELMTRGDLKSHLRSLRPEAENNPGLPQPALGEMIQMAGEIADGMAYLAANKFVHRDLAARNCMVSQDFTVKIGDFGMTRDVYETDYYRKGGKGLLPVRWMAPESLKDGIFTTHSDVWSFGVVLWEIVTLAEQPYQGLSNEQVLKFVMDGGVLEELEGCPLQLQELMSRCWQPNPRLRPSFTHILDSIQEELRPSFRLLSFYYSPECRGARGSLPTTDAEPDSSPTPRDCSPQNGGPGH

Compound	inhibition
COc1ccc(CNC(=O)c2ccc(-c3cc(-c4nnc(C)o4)ccc3C)cc2)cc1	0.27%
Fc1ccc(-c2cc(-c3c[nH]nc3-c3ccccn3)ccn2)cc1	2.45%
CS(=O)(=O)CCNCc1ccc(-c2ccc3ncnc(Nc4ccc(OCc5ccccc5)c(C(F)(F)F)c4)c3c2)o1	2.84%
COc1ccc2c(-c3ccnc(Nc4cccc(OC(F)(F)F)c4)n3)cnn2n1	4.74%
c1ccc(-c2nc3n(c2-c2ccc4c(c2)OCO4)CCC3)nc1	0.08%
COc1ccc(-c2cc(-c3c[nH]nc3-c3ccccn3)ccn2)cc1	3.63%
COc1ccc(-c2cc3c(N)ncnc3o2)cc1	-2.87%
FC(F)(F)c1cccc(-c2nn3ncccc3c2-c2ccnc(Nc3ccc4c(c3)OCCO4)n2)c1	0.31%
N#Cc1c(NC(=O)CN2CCOCC2)sc2c1CCCC2	3.54%
COC(=O)Nc1nc2ccc(Oc3ccc(NC(=O)Nc4cccc(Cl)c4)cc3)cc2[nH]1	-1.26%
CN1CCC(n2cnc(-c3ccc(F)cc3)c2-c2ccnc(Nc3ccccc3)n2)CC1	0.31%
Clc1ccc(-c2nn3ncccc3c2-c2ccnc(Nc3ccccc3)n2)cc1	0.65%
COc1ccc(-c2nn3ncccc3c2-c2ccnc(Nc3ccc4c(c3)OCCO4)n2)cc1	0.02%
Nc1nc(-c2ccc(F)cc2)c(-c2ccc3ncccc3n2)s1	2.47%
COc1ccc2[nH]c3c4[nH]c5ccc(OC)cc5c4c4c(c3c2c1)C(=O)NC4=O	3.27%
Cc1ccc(O)cc1Nc1ccnc2cc(-c3ccccn3)ccc12	5.36%
NS(=O)(=O)c1ccc(N/N=C2\C(=O)Nc3ccc4ncccc4c32)cc1	-0.5%

Compound	inhibition
CCN1CCC(CC(=O)Nc2n[nH]c3nnc(-c4cccc(F)c4F)cc23)CC1	1.41%
COc1cccc(-c2c[nH]c3c(N/N=C/c4ccncc4)ncnc23)c1	3.25%
NC(=O)c1sc(-n2cnc3ccc(C(F)(F)F)cc32)cc1OCc1ccccc1Br	1.61%
CC(C)COC(=O)c1ccc2c(c1)/C(=C/Nc1ccc(S(N)(=O)=O)cc1)C(=O)N2	-3.52%
CCn1c(-c2nonc2N)nc2cnc(Oc3cccc(NC(=O)c4ccc(N(C)C)cc4)c3)cc21	-0.46%
Fc1cccc(COc2ccc(Nc3ncnc4sc(-c5ccco5)cc34)cc2Cl)c1	2.1%
CC(=O)NCc1cccc(C#Cc2cncnc2Nc2ccc(OCc3cccc(F)c3)c(Cl)c2)c1	-0.93%
CS(=O)(=O)CCNCc1coc(-c2ccc3ncnc(Nc4ccc(OCc5ccccc5)cc4)c3c2)c1	-0.04%
Cc1ccc2c(-c3ccnc(Nc4ccccc4)n3)c(-c3ccc(F)cc3)nn2n1	4.42%
O=S(=O)(CCNCc1ccc(-c2ccc3ncnc(Nc4ccc(OCc5cccc(F)c5)c(Cl)c4)c3c2)o1)c1ccccc1	4.04%
CCNC(=O)O[C@H]1CN[C@H](C#Cc2cc3ncnc(Nc4ccc(OCc5cccc(F)c5)c(Cl)c4)c3s2)C1	0.8%
c1ccc(COc2ccc(Nc3ncnc4ccc(-c5ccco5)cc34)cc2)cc1	0.38%
COC(=O)c1sc(-n2cnc3cc(OC)c(OC)cc32)cc1OCc1ccccc1C(F)(F)F	1.78%
Cc1cccc2c1NC(=O)/C2=N\Nc1ccc(S(N)(=O)=O)cc1	6.42%
CC(=O)Nc1cccc(C#Cc2cncnc2Nc2ccc(OCc3cccc(F)c3)c(Cl)c2)c1	2.25%
CCn1c(-c2nonc2N)nc2ccccc21	3.31%

target: Insulin receptor-related protein (Homo sapiens) (UniProt P14616); details: at 1 µM

Compound	inhibition
COc1ccc(CNC(=O)c2ccc(-c3cc(-c4nnc(C)o4)ccc3C)cc2)cc1	0.52%
Fc1ccc(-c2cc(-c3c[nH]nc3-c3ccccn3)ccn2)cc1	2.16%
CS(=O)(=O)CCNCc1ccc(-c2ccc3ncnc(Nc4ccc(OCc5ccccc5)c(C(F)(F)F)c4)c3c2)o1	2.56%
COc1ccc2c(-c3ccnc(Nc4cccc(OC(F)(F)F)c4)n3)cnn2n1	3.42%
c1ccc(-c2nc3n(c2-c2ccc4c(c2)OCO4)CCC3)nc1	1.11%
COc1ccc(-c2cc(-c3c[nH]nc3-c3ccccn3)ccn2)cc1	3.15%
COc1ccc(-c2cc3c(N)ncnc3o2)cc1	-2.2%
FC(F)(F)c1cccc(-c2nn3ncccc3c2-c2ccnc(Nc3ccc4c(c3)OCCO4)n2)c1	1.27%
N#Cc1c(NC(=O)CN2CCOCC2)sc2c1CCCC2	3.5%
COC(=O)Nc1nc2ccc(Oc3ccc(NC(=O)Nc4cccc(Cl)c4)cc3)cc2[nH]1	-0.57%
CN1CCC(n2cnc(-c3ccc(F)cc3)c2-c2ccnc(Nc3ccccc3)n2)CC1	2.49%
Clc1ccc(-c2nn3ncccc3c2-c2ccnc(Nc3ccccc3)n2)cc1	0.7%
COc1ccc(-c2nn3ncccc3c2-c2ccnc(Nc3ccc4c(c3)OCCO4)n2)cc1	3.24%
Nc1nc(-c2ccc(F)cc2)c(-c2ccc3ncccc3n2)s1	1.87%
COc1ccc2[nH]c3c4[nH]c5ccc(OC)cc5c4c4c(c3c2c1)C(=O)NC4=O	6.93%
Cc1ccc(O)cc1Nc1ccnc2cc(-c3ccccn3)ccc12	3.66%
NS(=O)(=O)c1ccc(N/N=C2\C(=O)Nc3ccc4ncccc4c32)cc1	1.85%

Compound	inhibition
CCN1CCC(CC(=O)Nc2n[nH]c3nnc(-c4cccc(F)c4F)cc23)CC1	0.88%
COc1cccc(-c2c[nH]c3c(N/N=C/c4ccncc4)ncnc23)c1	2.79%
NC(=O)c1sc(-n2cnc3ccc(C(F)(F)F)cc32)cc1OCc1ccccc1Br	0.64%
CC(C)COC(=O)c1ccc2c(c1)/C(=C/Nc1ccc(S(N)(=O)=O)cc1)C(=O)N2	0.22%
CCn1c(-c2nonc2N)nc2cnc(Oc3cccc(NC(=O)c4ccc(N(C)C)cc4)c3)cc21	0.53%
Fc1cccc(COc2ccc(Nc3ncnc4sc(-c5ccco5)cc34)cc2Cl)c1	2.84%
CC(=O)NCc1cccc(C#Cc2cncnc2Nc2ccc(OCc3cccc(F)c3)c(Cl)c2)c1	-0.28%
CS(=O)(=O)CCNCc1coc(-c2ccc3ncnc(Nc4ccc(OCc5ccccc5)cc4)c3c2)c1	3.03%
Cc1ccc2c(-c3ccnc(Nc4ccccc4)n3)c(-c3ccc(F)cc3)nn2n1	2.61%
O=S(=O)(CCNCc1ccc(-c2ccc3ncnc(Nc4ccc(OCc5cccc(F)c5)c(Cl)c4)c3c2)o1)c1ccccc1	4.07%
CCNC(=O)O[C@H]1CN[C@H](C#Cc2cc3ncnc(Nc4ccc(OCc5cccc(F)c5)c(Cl)c4)c3s2)C1	1.47%
c1ccc(COc2ccc(Nc3ncnc4ccc(-c5ccco5)cc34)cc2)cc1	0.28%
COC(=O)c1sc(-n2cnc3cc(OC)c(OC)cc32)cc1OCc1ccccc1C(F)(F)F	-0.14%
Cc1cccc2c1NC(=O)/C2=N\Nc1ccc(S(N)(=O)=O)cc1	0.05%
CC(=O)Nc1cccc(C#Cc2cncnc2Nc2ccc(OCc3cccc(F)c3)c(Cl)c2)c1	1.77%
CCn1c(-c2nonc2N)nc2ccccc21	2.08%
